# Records with an inconclusive call do not appear. Calls of active or inactive are those of the source. Calls follow the shape of the full dose curve.
# Assay: NSCLC 1 Cell Viability Secondary Assay for qHTS Assay for Epigenetic Modulator
# Details: NSCLC 1 cells viability, MTS absorbance, 4 days
# Excerpt: NIH Molecular Libraries Screening Centers Network [MLSCN] NIH Chemical Genomics Center [NCGC] MLSCN Grant: 1 X01 MH079860-01 Assay Provider: Elisabeth D. Martinez, University of Texas SW Medical Center NCGC Assay Overview: This secondary assay characterizes selected actives identified in the qHTS of the Locus Derepression (LDR) assay (PubChem AID 597). The LDR assay detects the derepression of a GFP reporter that is stably integrated in a region of the genome of murine c127i mammary cells that is presumably silenced. Compounds that cause derepression of the locus to express GFP are identified by enumerating GFP positive cells using a laser-scanning microplate cytometer. […] NSCLC 1 cell viability was measured using Cell Titer 96 AQueous One (Promega), an assay which detects the ability of metabolically active cells to reduce a tetrazolium salt substrate (MTS), into a soluble formazan product that can be measured by colorimetry.
# NCGC Assay Protocol Summary NSCLC 1 cells were plated in 96-well flat bottom tissue culture dishes (Corning) and grown overnight at 37 C and 5% CO2, then treated with compounds, incubated 4 days, and assayed for viability using the Cell Titer 96 AQueous One kit (Promega) according to the manufacturer's protocol. Absorbance at 490 nm and 650 nm (reference) was measured by a Spectra Max (Molecular Devices). […]
compound,measurement,value
CN1CSC(=S)N(C)C1,outcome,inactive
